Measured values reported in PubChem BioAssay (EPA / NIEHS).
The source made the active and inactive calls. Rule for the calls: active = hit-call score of the fitted dose curve at least 0.9, where 1 is the maximum; inactive = score below 0.9.

Columns and labels:
Settings in all cases: mRNA level, 48 h; actives raise or lower the signal
CYP2E1 (gene 1571) = experiment: LTEA_HepaRG_CYP2E1: Life Technologies and Expression Analysis (LTEA) Assay for CYP2E1 using HepaRG (AID 2283485)
Summary of the method: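 HepaRG cells in serum-free induction medium exposed 48 h to test chemicals, 8 half-log concentrations up to 100 uM in 0.5% DMSO, duplicate. CYP2E1 mRNA by qRT-PCR, normalized to ACTB, GAPDH, POLR2A; bidirectional fit versus DMSO.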

CYP4A11 (gene 1579) = experiment: LTEA_HepaRG_CYP4A11: Life Technologies and Expression Analysis (LTEA) Assay for CYP4A11 using HepaRG (AID 2283486)
Summary of the method: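 Differentiated HepaRG cells, 48 h after plating, exposed in duplicate for 48 h to 8 half-log concentrations up to 100 uM in 0.5% DMSO in serum-free induction medium. CYP4A11 mRNA measured by TaqMan qRT-PCR, normalized to ACTB, GAPDH and POLR2A.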

[1] = read-out: Cytochrome P450 3A4 (Homo sapiens) (UniProt P08684); experiment: LTEA_HepaRG_CYP3A4: Life Technologies and Expression Analysis (LTEA) Assay for CYP3A4 using HepaRG (AID 2283487)
Summary of the method: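 CYP3A4 transcript measured by TaqMan qRT-PCR and normalized to three housekeeping genes after 48 h chemical exposure of human HepaRG cells. Top concentration 100 uM, half-log steps, 0.5% DMSO vehicle; gain or loss fitted against DMSO baseline.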

[2] = read-out: DNA damage-inducible transcript 3 (DDIT3), DDIT3 (gene 1649); experiment: LTEA_HepaRG_DDIT3: Life Technologies and Expression Analysis (LTEA) Assay for DNA damage-inducible transcript 3 (DDIT3) using HepaRG (AID 2283488)
Summary of the method: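 Differentiated human HepaRG cells in serum-free induction medium were exposed in duplicate for 48 h to 8 concentrations (top 100 uM, half-log steps, 0.5% DMSO). DDIT3 mRNA measured by TaqMan qRT-PCR, normalized to ACTB/GAPDH/POLR2A; bidirectional fit versus DMSO.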

[3] = read-out: Pro-epidermal growth factor (Homo sapiens) (UniProt P01133); experiment: LTEA_HepaRG_EGF: Life Technologies and Expression Analysis (LTEA) Assay for Epidermal growth factor (EGF) using HepaRG (AID 2283489)
Summary of the method: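 HepaRG cells (~100,000/well, 48 h pre-culture) exposed in duplicate for 48 h in serum-free induction medium to 8 half-log concentrations up to 100 uM in 0.5% DMSO. EGF mRNA by qRT-PCR, normalized to ACTB/GAPDH/POLR2A; bidirectional fit versus DMSO.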

[4] = read-out: Early growth response protein 1 (EGR1) transcription factor, EGR1 (gene 1958); experiment: LTEA_HepaRG_EGR1: Life Technologies and Expression Analysis (LTEA) Assay for Early growth response protein 1 (EGR1) transcription factor using HepaRG (AID 2283490)
Summary of the method: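 Differentiated HepaRG cells in serum-free induction medium exposed 48 hours, duplicate, to 8 half-log concentrations up to 100 uM in 0.5% DMSO. EGR1 mRNA measured by TaqMan qRT-PCR, normalized to ACTB, GAPDH, POLR2A; bidirectional fit versus DMSO.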

[5] = read-out: Ezrin (EZR), EZR (gene 7430); experiment: LTEA_HepaRG_EZR: Life Technologies and Expression Analysis (LTEA) Assay for Ezrin (EZR) using HepaRG (AID 2283491)
Summary of the method: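 HepaRG, 48 h chemical exposure, 8-pt half-log series from 100 uM, 0.5% DMSO vehicle, duplicates. Read-out: EZR mRNA by TaqMan qRT-PCR (Fluidigm array), housekeeping-normalized; bidirectional curve fit vs DMSO baseline.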

[6] = read-out: Cytochrome P450 3A7 (Homo sapiens) (UniProt P24462); experiment: LTEA_HepaRG_CYP3A7: Life Technologies and Expression Analysis (LTEA) Assay for CYP3A7 using HepaRG (AID 2283492)
Summary of the method: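 Differentiated HepaRG cells in serum-free induction medium exposed 48 h in duplicate to 8-point half-log series from 100 uM top in 0.5% DMSO. CYP3A7 mRNA by qRT-PCR, normalized to ACTB/GAPDH/POLR2A, bidirectional fit versus DMSO.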

CYP3A5 (gene 1577) = experiment: LTEA_HepaRG_CYP3A5: Life Technologies and Expression Analysis (LTEA) Assay for CYP3A5 using HepaRG (AID 2283493)
Summary of the method: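 Differentiated HepaRG cells in serum-free induction medium were dosed 48 h with test chemicals (8-point half-log series, top 100 uM, 0.5% DMSO, duplicate). CYP3A5 mRNA measured by qRT-PCR, normalized to ACTB, GAPDH, POLR2A; bidirectional fit versus DMSO.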

[7] = read-out: Fatty Acid-Binding Protein 1 (FABP1), FABP1 (gene 2168); experiment: LTEA_HepaRG_FABP1: Life Technologies and Expression Analysis (LTEA) Assay for Fatty Acid-Binding Protein 1 (FABP1) using HepaRG (AID 2283494)
Summary of the method: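 Differentiated human HepaRG cells exposed 48 h in serum-free induction medium to eight half-log concentrations up to 100 uM (0.5% DMSO), duplicate. FABP1 mRNA by qRT-PCR, normalised to ACTB, GAPDH, POLR2A; bidirectional fitting against DMSO.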

[8] = read-out: Cytochrome P450 4A22 (Homo sapiens) (UniProt Q5TCH4); experiment: LTEA_HepaRG_CYP4A22: Life Technologies and Expression Analysis (LTEA) Assay for Cytochrome P450 4A22 (CYP4A22) using HepaRG (AID 2283495)
Summary of the method: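 Differentiated HepaRG cells in serum-free induction medium exposed 48 h in duplicate to eight half-log concentrations up to 100 uM in 0.5% DMSO. CYP4A22 mRNA quantified by TaqMan qRT-PCR, normalized to ACTB, GAPDH and POLR2A; bidirectional fit versus DMSO.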

[9] = read-out: Glutathione S-Transferase (GSTA2), GSTA2 (gene 2939); experiment: LTEA_HepaRG_GSTA2: Life Technologies and Expression Analysis (LTEA) Assay for Glutathione S-Transferase (GSTA2) using HepaRG (AID 2283497)
Summary of the method: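 Differentiated human HepaRG cells were exposed in duplicate for 48 h in serum-free induction medium, 8 points from 100 uM top in half-log steps, 0.5% DMSO. GSTA2 mRNA was measured by TaqMan qRT-PCR, normalized to ACTB, GAPDH and POLR2A; bidirectional fit versus DMSO.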

[10] = read-out: Glutamate-cysteine ligase catalytic (GCLC), GCLC (gene 2729); experiment: LTEA_HepaRG_GCLC: Life Technologies and Expression Analysis (LTEA) Assay for Glutamate-cysteine ligase catalytic (GCLC) using HepaRG (AID 2283498)
Summary of the method: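 Differentiated HepaRG cells exposed 48 h in serum-free induction medium, eight-point half-log series topping at 100 uM in 0.5% DMSO, duplicates. GCLC mRNA by qRT-PCR normalized to ACTB, GAPDH and POLR2A, fitted bidirectionally versus DMSO.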

[11] = read-out: Glutamate-cysteine ligase regulatory (GCLM), GCLM (gene 2730); experiment: LTEA_HepaRG_GCLM: Life Technologies and Expression Analysis (LTEA) Assay for Glutamate-cysteine ligase regulatory (GCLM) using HepaRG (AID 2283500)
Summary of the method: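 Differentiated human HepaRG cells exposed 48 h in serum-free induction medium to 8-point half-log concentrations (top 100 uM, 0.5% DMSO), in duplicate. GCLM mRNA quantified by qRT-PCR, normalized to ACTB, GAPDH, POLR2A; bidirectional fitting versus DMSO.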

[12] = read-out: Glutathione S-transferase M3 (GSTM3), GSTM3 (gene 2947); experiment: LTEA_HepaRG_GSTM3: Life Technologies and Expression Analysis (LTEA) Assay for Glutathione S-transferase M3 (GSTM3) using HepaRG (AID 2283501)
Summary of the method: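 Differentiated human HepaRG cells were exposed in duplicate for 48 h in serum-free induction medium, 8 points from 100 uM top in half-log steps, 0.5% DMSO. GSTM3 mRNA was measured by TaqMan qRT-PCR, normalized to ACTB, GAPDH and POLR2A; bidirectional fit versus DMSO.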

[13] = read-out: Heat shock 70 kDa protein 1 (HSPA1A), gene 3303; experiment: LTEA_HepaRG_HSPA1A: Life Technologies and Expression Analysis (LTEA) Assay for Heat shock 70 kDa protein 1 (HSPA1A) using HepaRG (AID 2283502)
Summary of the method: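 Differentiated human HepaRG cells in serum-free induction medium were exposed in duplicate for 48 h to eight concentrations (top 100 uM, half-log steps, 0.5% DMSO). HSPA1A mRNA was quantified by qRT-PCR, normalized to ACTB, GAPDH and POLR2A, and fitted bidirectionally against DMSO.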

[14] = read-out: Hypoxia-inducible factor 1-alpha (Homo sapiens) (UniProt Q16665); experiment: LTEA_HepaRG_HIF1A: Life Technologies and Expression Analysis (LTEA) Assay for Hypoxia-inducible factor 1 (HIF1A) Trancription factor using HepaRG (AID 2283503)
Summary of the method: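 HepaRG, 48 h exposure, 8-pt half-log series from 100 uM, 0.5% DMSO vehicle, duplicates. Readout: HIF1A transcript by qRT-PCR (Fluidigm array), housekeeping-normalised. Bidirectional curve fit vs DMSO baseline.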

[15] = read-out: 3-Hydroxy-3-Methylglutaryl-CoA Synthase 2 (HMGCS2), HMGCS2 (gene 3158); experiment: LTEA_HepaRG_HMGCS2: Life Technologies and Expression Analysis (LTEA) Assay for 3-Hydroxy-3-Methylglutaryl-CoA Synthase 2 (HMGCS2) using HepaRG (AID 2283504)
Summary of the method: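 Human HepaRG cells in serum-free induction medium were exposed in duplicate for 48 h to 8-point half-log series from 100 uM top in 0.5% DMSO. HMGCS2 mRNA measured by TaqMan qRT-PCR, normalised to ACTB, GAPDH, POLR2A; bidirectional fit versus DMSO.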

[16] = read-out: Cytochrome P450 7A1 (Homo sapiens) (UniProt P22680); experiment: LTEA_HepaRG_CYP7A1: Life Technologies and Expression Analysis (LTEA) Assay for Cytochrome P450 7A1 (CYP7A1) using HepaRG (AID 2283496)
Summary of the method: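 Gene expression endpoint in human HepaRG liver cells treated for 48 h with test chemicals (up to 100 uM, 0.5% DMSO). Values come from bidirectional concentration-response fitting versus DMSO.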

[17] = read-out: growth arrest and DNA damage 45 (GADD45G), GADD45G (gene 10912); experiment: LTEA_HepaRG_GADD45G: Life Technologies and Expression Analysis (LTEA) Assay for growth arrest and DNA damage 45 (GADD45G) using HepaRG (AID 2283499)
Summary of the method: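 Differentiated human HepaRG cells, 48 h post-plating, exposed 48 h in serum-free induction medium to 8 half-log concentrations (top 100 uM, 0.5% DMSO) in duplicate. GADD45G mRNA measured by Fluidigm TaqMan qRT-PCR, normalized to ACTB, GAPDH, POLR2A; bidirectional fit versus DMSO.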

Measured: AC50

Chain of Cytochrome P450 3A4 (Homo sapiens) (P08684 whole entry, looked up): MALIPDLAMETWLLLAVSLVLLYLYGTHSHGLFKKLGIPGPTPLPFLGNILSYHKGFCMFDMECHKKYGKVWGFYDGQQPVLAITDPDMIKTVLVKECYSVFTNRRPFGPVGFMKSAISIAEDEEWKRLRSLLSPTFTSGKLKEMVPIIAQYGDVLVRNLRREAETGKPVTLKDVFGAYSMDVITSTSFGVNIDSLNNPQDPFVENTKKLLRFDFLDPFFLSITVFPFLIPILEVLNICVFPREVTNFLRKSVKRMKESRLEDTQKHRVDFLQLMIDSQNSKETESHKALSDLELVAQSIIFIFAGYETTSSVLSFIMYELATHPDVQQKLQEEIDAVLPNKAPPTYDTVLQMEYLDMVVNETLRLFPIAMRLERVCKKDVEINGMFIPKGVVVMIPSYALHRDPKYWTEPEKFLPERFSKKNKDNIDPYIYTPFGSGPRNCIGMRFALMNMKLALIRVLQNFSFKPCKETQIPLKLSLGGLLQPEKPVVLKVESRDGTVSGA
Chain of Hypoxia-inducible factor 1-alpha (Homo sapiens) (Q16665 whole entry, looked up): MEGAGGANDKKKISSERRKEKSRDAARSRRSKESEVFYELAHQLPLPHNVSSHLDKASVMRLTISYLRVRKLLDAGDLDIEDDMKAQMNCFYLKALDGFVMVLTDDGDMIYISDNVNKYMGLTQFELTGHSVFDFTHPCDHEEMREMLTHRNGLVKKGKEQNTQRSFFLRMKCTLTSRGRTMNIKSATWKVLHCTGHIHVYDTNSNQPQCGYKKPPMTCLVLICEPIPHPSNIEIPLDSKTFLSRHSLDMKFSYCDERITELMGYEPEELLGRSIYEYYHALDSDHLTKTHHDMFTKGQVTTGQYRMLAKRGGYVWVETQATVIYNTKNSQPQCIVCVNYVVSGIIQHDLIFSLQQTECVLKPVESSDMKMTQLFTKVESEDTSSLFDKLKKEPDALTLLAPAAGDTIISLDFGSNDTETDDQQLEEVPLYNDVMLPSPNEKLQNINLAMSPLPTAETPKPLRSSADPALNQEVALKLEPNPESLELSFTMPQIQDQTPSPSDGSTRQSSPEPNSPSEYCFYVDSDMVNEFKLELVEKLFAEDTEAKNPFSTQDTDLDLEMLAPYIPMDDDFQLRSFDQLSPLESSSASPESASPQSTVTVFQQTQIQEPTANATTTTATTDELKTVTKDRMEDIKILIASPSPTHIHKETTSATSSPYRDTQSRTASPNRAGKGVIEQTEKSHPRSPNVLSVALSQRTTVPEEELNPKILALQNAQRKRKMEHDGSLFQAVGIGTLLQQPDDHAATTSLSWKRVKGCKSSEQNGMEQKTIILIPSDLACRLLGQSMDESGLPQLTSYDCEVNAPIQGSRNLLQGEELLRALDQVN
Chain of Cytochrome P450 3A7 (Homo sapiens) (P24462 whole entry, looked up): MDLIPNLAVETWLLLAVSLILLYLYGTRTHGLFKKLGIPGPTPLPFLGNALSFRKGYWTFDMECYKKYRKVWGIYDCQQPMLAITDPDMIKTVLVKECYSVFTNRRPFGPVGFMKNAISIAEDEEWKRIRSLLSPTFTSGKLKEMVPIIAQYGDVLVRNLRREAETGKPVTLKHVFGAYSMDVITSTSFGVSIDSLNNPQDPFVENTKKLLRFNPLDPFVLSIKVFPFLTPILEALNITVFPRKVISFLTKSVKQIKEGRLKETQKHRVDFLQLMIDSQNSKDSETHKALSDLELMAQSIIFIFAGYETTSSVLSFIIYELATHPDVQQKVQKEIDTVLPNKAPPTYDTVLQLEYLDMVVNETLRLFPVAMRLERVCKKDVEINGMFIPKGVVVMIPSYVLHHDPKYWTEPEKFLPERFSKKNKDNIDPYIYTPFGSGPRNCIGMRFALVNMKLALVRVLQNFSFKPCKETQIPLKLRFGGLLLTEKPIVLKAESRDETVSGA

CCSC(=O)N(CC)C1CCCCC1
inactive: CYP2E1 (gene 1571) | CYP4A11 (gene 1579) | [1] | [2] | [3] | [4] | [5] | [6] | CYP3A5 (gene 1577) | [7] | [8] | [9] | [10] | [11] | [12] | [13] | [14] | [15]

O=C(O)C(F)(F)C(F)(F)C(F)(F)C(F)(F)C(F)(F)C(F)(F)C(F)(F)C(F)(F)C(F)(F)F
inactive: [4] | [11] | [13] | [14]
active: CYP2E1 (gene 1571) 25.4 µM | CYP4A11 (gene 1579) 81.5 µM | [1] 75.8 µM | [2] 17 µM | [3] 76.1 µM | [5] 11.5 µM | [6] 80.3 µM | CYP3A5 (gene 1577) 94.1 µM | [7] 33.7 µM | [8] 79.7 µM | [16] 27.6 µM | [9] 35.5 µM | [10] 85.4 µM | [17] 19.4 µM | [12] 74.8 µM | [15] 34 µM

c1cc2ccc3cccc4ccc(c1)c2c34
inactive: CYP4A11 (gene 1579) | [2] | [3] | [4] | [5] | CYP3A5 (gene 1577) | [7] | [8] | [16] | [9] | [10] | [17] | [11] | [12] | [13] | [14] | [15]

Cc1ccccc1O
inactive: CYP4A11 (gene 1579) | [1] | [2] | [3] | [4] | [5] | [6] | CYP3A5 (gene 1577) | [7] | [8] | [16] | [9] | [10] | [17] | [11] | [12] | [13] | [14] | [15]

Oc1c(Cl)c(Cl)c(Cl)c(Cl)c1Cl
active: CYP4A11 (gene 1579) 4.37 µM | [1] 4.73 µM | [2] 11.7 µM | [3] 25.5 µM | [4] 8.53 µM | [5] 1.58 µM | [6] 4.85 µM | CYP3A5 (gene 1577) 10.6 µM | [7] 2.35 µM | [8] 3.87 µM | [16] 3.88 µM | [9] 3.87 µM | [10] 1.97 µM | [17] 12.6 µM | [11] 2.1 µM | [12] 4.88 µM | [13] 6.34 µM | [14] 5.16 µM | [15] 4.84 µM

CCC(C)(CC)c1cc(NC(=O)c2c(OC)cccc2OC)on1
inactive: [3] | [4] | [5] | CYP3A5 (gene 1577) | [16] | [9] | [11] | [12] | [13] | [14] | [15]
active: CYP4A11 (gene 1579) 26.2 µM | [1] 0.541 µM | [2] 83.3 µM | [6] 1.39 µM | [7] 4.89 µM | [8] 19.5 µM | [10] 63.8 µM | [17] 80.1 µM

O=C(N[C@H]1CN2CCC1CC2)c1cc2ccoc2cn1
inactive: CYP4A11 (gene 1579) | [1] | [2] | [3] | [4] | [5] | [6] | CYP3A5 (gene 1577) | [7] | [8] | [16] | [9] | [10] | [17] | [11] | [12] | [13] | [14] | [15]
